# Most compounds without a hit are left out; they make up all but 2.4% or so of the library.
# C diff growth: C. difficile growth inhibition. growth activity, negative = inhibition, % at 16 µg/mL (by protocol). Clostridium difficile clinical isolate growth, OD600, 24 h; hits give low values. actives 0.25% (n = 86,000). AID 1259249;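 active means mean growth activity at or below -80% and every replicate also at or below -80%; inconclusive means mean at or below -80% but some replicate above -80%; inactive means mean growth activity above -80%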
# Pf Dd2 growth: P. falciparum Dd2 growth inhibition. activity change, % at 10 µM. SYBR Green, 72 h; hits give low values. actives 2.3% (n = 94,000); in the data active means activity change below about -80%; inconclusive means no clear call, values can overlap the other calls
# Numbers stand for hits; i = inactive; ? = inconclusive; nt = no result given; ! = not confirmed by another sample.
SMILES,C diff growth,Pf Dd2 growth
COc1ccc(CNC(=O)C[C@H]2CC[C@@H]3[C@@H](COc4ccc(NC(=O)C(C)C)cc4C(=O)N3C)O2)cc1,i,i
COc1ccc2c3c([nH]c2c1)[C@H](CO)N(CC1CC1)CC31CN(C(=O)c2ccc(F)cc2)C1,i,i
Cc1ccccc1S(=O)(=O)N(C)C[C@H]1OCc2cn(nn2)CCCC(=O)N([C@@H](C)CO)C[C@H]1C,nt,i
C[C@@H]1CN([C@H](C)CO)C(=O)c2cc(NC(=O)Nc3cccc4ccccc34)ccc2O[C@@H](C)CCCCO[C@H]1CN(C)Cc1ccc2c(c1)OCO2,nt,-87
C[C@@H]1CN([C@@H](C)CO)C(=O)c2cccc(NC(=O)Nc3cccc4ccccc34)c2O[C@@H]1CN(C)Cc1ccc(C(=O)Nc2ccccc2N)cc1,i,-92.4
CCC(=O)N(C)C[C@H]1Oc2cc(C#CC(C)(C)O)ccc2S(=O)(=O)N([C@H](C)CO)C[C@@H]1C,i,i
COc1ccc2c3c(n(C)c2c1)[C@H](CO)N(C(=O)C1CCC1)CC31CCN(C(=O)CN(C)C)CC1,i,-82
CN1CCN(C(=O)C[C@@H]2CC[C@H]3[C@@H](COC[C@@H](O)CN3C(=O)Nc3ccc4c(c3)OCO4)O2)CC1,i,i
C[C@H](CO)N1C[C@H](C)[C@@H](CN(C)Cc2ccc(Cl)c(Cl)c2)Oc2ccc(NC(=O)CCCCCC(=O)Nc3ccccc3N)cc2CC1=O,i,i
Cc1ccc(S(=O)(=O)N(C)C[C@@H]2OCCCC[C@@H](C)Oc3ccc(NC(=O)Nc4ccc(F)cc4)cc3C(=O)N([C@@H](C)CO)C[C@@H]2C)cc1,nt,-84.9
COc1ccc2c3c([nH]c2c1)[C@@H](CO)N(S(=O)(=O)c1cn(C)cn1)CC31CCN(CC2CCCC2)CC1,i,i
c1cncc(-c2ccc(C3[C@@H]4CN(Cc5nccs5)C[C@H]3N4)cc2)c1 (stereo partly drawn),i,-87.6!
Cc1ccc(S(=O)(=O)N(C)C[C@H]2OCCCC[C@@H](C)Oc3ccc(NC(=O)Nc4ccc(F)cc4)cc3C(=O)N([C@H](C)CO)C[C@H]2C)cc1,nt,i
C[C@@H]1CN([C@@H](C)CO)C(=O)c2c(c3ccccc3n2C)-c2ccccc2CO[C@@H]1CN(C)Cc1cccc(F)c1,i,-86
C[C@@H]1CCCCO[C@@H](CN(C)C(=O)Nc2ccc3c(c2)OCO3)[C@H](C)CN([C@@H](C)CO)C(=O)c2cc(NS(=O)(=O)c3ccc(F)cc3)ccc2O1,nt,i
C[C@H](CO)N1C[C@H](C)[C@H](CN(C)C(=O)Nc2cccc3ccccc23)Oc2ccc(NC(=O)Nc3ccc(C(F)(F)F)cc3)cc2C1=O,i,i
C/C=C/c1ccc2c(c1)O[C@@H](CN(C)Cc1ccc(C(=O)O)cc1)[C@H](C)CN([C@@H](C)CO)S2(=O)=O,i,i
COc1cccc(C#Cc2ccc3c(c2)O[C@@H](CN(C)C(=O)c2ccccn2)[C@H](C)CN([C@@H](C)CO)S3(=O)=O)c1,i,-84
COc1ccc(S(=O)(=O)N[C@H]2CC[C@@H](CC(=O)O)O[C@@H]2CO)cc1,i,i
CC(C)NC(=O)Nc1ccc2c(c1)C(=O)N([C@H](C)CO)C[C@H](C)[C@H](CN(C)CC1CCCCC1)OCCCC[C@@H](C)O2,nt,i
COc1ccc(NC(=O)N2CC3(C2)CN(C(=O)C2CCC2)[C@@H](CO)c2c3c3ccc(OC)cc3n2C)cc1,i,i
C[C@H]1CCCCO[C@@H](CN(C)S(=O)(=O)c2ccc(Cl)cc2)[C@@H](C)CN([C@@H](C)CO)C(=O)c2cc(NC(=O)CCC(F)(F)F)ccc2O1,i,-83
CN(C)CC#Cc1cccc(-c2nc(C(=O)N3CCN(Cc4ccccc4)CC3)cc3c2[C@H](CCO)N(S(=O)C(C)(C)C)C3)c1 (stereo partly drawn),i,i
COc1cccc(NC(=O)N(C)C[C@H]2Oc3cc(C#Cc4ccncc4)ccc3S(=O)(=O)N([C@H](C)CO)C[C@H]2C)c1,i,i
C[C@@H]1CCCCO[C@H](CN(C)S(=O)(=O)c2ccc(F)cc2)[C@H](C)CN([C@@H](C)CO)C(=O)c2cc(NC(=O)c3ccccc3)ccc2O1,i,i
SMILES,C diff growth,Pf Dd2 growth
CC(C)NC(=O)N1Cc2cc(C(=O)NCC(F)(F)F)nc(-c3cccc(-c4cc5ccccc5o4)c3)c2[C@H]1CCO,i,-86
Cc1ccccc1S(=O)(=O)N1[C@H](C#N)[C@H](c2ccc(C#CC3CCCCC3)cc2)[C@@H]1CO,i,i
COc1ccc(S(=O)(=O)Nc2ccc3c(c2)C(=O)N([C@H](C)CO)C[C@@H](C)[C@@H](CN(C)C(=O)NC2CCCCC2)OCCCC[C@H](C)O3)cc1,i,i
C[C@H]1CN([C@@H](C)CO)C(=O)Cc2cc(NC(=O)CCC(F)(F)F)ccc2O[C@@H]1CN(C)C,i,i
COCC(=O)N1CCC2(CC1)CN(Cc1cccc(Cl)c1)[C@@H](CO)c1[nH]c3cc(OC)ccc3c12,i,i
O=C(C[C@@H]1CC[C@H]2[C@@H](COC[C@@H](O)CN2Cc2ccc(C(F)(F)F)cc2)O1)NCCc1ccccc1,i,i
C[C@H]1CN([C@@H](C)CO)C(=O)c2c(c3ccccc3n2C)-c2ccccc2CO[C@@H]1CN(C)C(=O)Nc1ccccc1C(F)(F)F,i,i
COc1ccc2c3c(n(C)c2c1)[C@H](CO)N(C(=O)C1CC1)CC31CN(C(=O)C2CCOCC2)C1,i,-87.2
COc1ccccc1-c1ccccc1[C@H]1[C@@H](C#N)N(C(=O)C2CC2)[C@@H]1CO,i,i
C[C@@H]1CN([C@@H](C)CO)C(=O)c2cccc(NC(=O)c3cnccn3)c2O[C@@H]1CN(C)Cc1ccc(C(=O)Nc2ccccc2N)cc1,i,-92.1
CCCN1[C@H](CO)[C@H](c2ccc(C3=CCCC3)cc2)[C@H]1CN(C(C)=O)C1CCCC1,i,-95
CC(C)(C)S(=O)N1Cc2cc(C(=O)NCc3ccc4c(c3)OCO4)nc(-c3cccc(-c4cccc(F)c4)c3)c2[C@@H]1CCO (stereo partly drawn),i,i
Cc1ccc(S(=O)(=O)N(C)C[C@H]2OCCCC[C@H](C)Oc3ccc(NC(=O)Nc4cccc5ccccc45)cc3C(=O)N([C@@H](C)CO)C[C@@H]2C)cc1,i,i
C[C@H]1CN([C@@H](C)CO)C(=O)Cc2cc(NC(=O)Nc3ccc(C(F)(F)F)cc3)ccc2O[C@@H]1CN(C)C(=O)Nc1cccc2ccccc12,i,i
COc1ccccc1-c1ccccc1[C@@H]1[C@@H](C#N)N(C(=O)C2CC2)[C@@H]1CO,i,-98
O=C(NCC[C@@H]1CC[C@H](NC(=O)C2CC2)[C@@H](CO)O1)Nc1ccc(C(F)(F)F)cc1,-94,i
C[C@@H]1CN([C@H](C)CO)C(=O)Cc2cc(NC(=O)Nc3ccc(C(F)(F)F)cc3)ccc2O[C@H]1CN(C)C(=O)Nc1cccc2ccccc12,i,-85
COc1ccccc1CN1C[C@@H]2N[C@H](C1)C2c1ccc(-c2ccccc2)cc1 (stereo partly drawn),i,i
C(=C\c1ccc(C2[C@@H]3CN(Cc4ccccn4)C[C@H]2N3)cc1)/c1ccccc1 (stereo partly drawn),i,i
CN1c2ccc(Br)cc2[C@@H]2[C@@H](CCN2C(=O)Nc2ccc(F)cc2)[C@H]1CO,-98,i
CCNC(=O)Nc1ccc2c(c1)C(=O)N(C)[C@@H]1CC[C@@H](CC(=O)NCCN3CCCC3)O[C@H]1CO2,i,i
CCCNC(=O)N1CC2(C1)CN(C(=O)NC(C)C)[C@@H](CO)c1c2c2ccc(OC)cc2n1C,nt,i
CCC(=O)N[C@H]1CC[C@H](CCNC(=O)Nc2ccc(C(F)(F)F)cc2)O[C@H]1CO,nt,i

# Bioassay records from PubChem BioAssay.
